# TSHR antag: human thyrotropin receptor antagonism. actives 0.2% (n = 330,000). AID 504810. TSHR-expressing cells, TSH-stimulated cAMP HTRF, 2 h; stronger effect = lower value. P16473. activity change, negative = inhibition, % at 11.5 µM;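 active = activity change below a set negative limit, meaning inhibition stronger than a set level, cut at about -70% in these data; inconclusive = activity change between two set negative limits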
#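 Antagonism was scored as loss of TSH-driven cAMP in TSHR cells, stimulated with 4nM TSH (EC80) for 2 hours at 37 deg C and detected by homogeneous HTRF competition immunoassay.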
# RORg inh: ROR gamma (mouse) transcription inhibition. AID 2551. P51450. actives 5.4% (n = 310,000). Drosophila S2 Gal4-RORgamma UAS-luciferase reporter, 20 h. Potency, µM (highest dose often 53.6 µM), usual class: inhibitors; note: nearly all actives have a fitted effect of over 60% in size
# Target sequence (P51450 whole entry, looked up, the tested form may be a part): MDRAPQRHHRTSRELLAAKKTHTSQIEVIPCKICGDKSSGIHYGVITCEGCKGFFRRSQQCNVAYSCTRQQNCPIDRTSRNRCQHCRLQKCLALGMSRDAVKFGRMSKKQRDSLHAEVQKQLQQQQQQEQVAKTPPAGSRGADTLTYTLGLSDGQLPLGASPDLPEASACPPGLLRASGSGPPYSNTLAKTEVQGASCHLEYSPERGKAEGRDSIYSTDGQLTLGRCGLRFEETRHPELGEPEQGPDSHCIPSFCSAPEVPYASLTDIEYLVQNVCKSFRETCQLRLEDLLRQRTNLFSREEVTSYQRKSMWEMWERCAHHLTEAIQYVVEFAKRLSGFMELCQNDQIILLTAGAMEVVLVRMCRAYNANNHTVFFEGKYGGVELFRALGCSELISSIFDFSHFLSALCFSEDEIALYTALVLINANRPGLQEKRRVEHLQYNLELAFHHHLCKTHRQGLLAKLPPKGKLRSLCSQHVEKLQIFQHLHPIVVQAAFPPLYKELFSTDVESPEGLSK
#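 Luciferase reporter read in Schneider cells carrying Gal4-RORγ (mouse) and UAS-Photinus luciferase; cells given compound 1 h before 700 uM copper sulfate induction, then incubated 20 h at ambient temperature.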
# Gal4-VP16 FLuc: counter-screen for ROR gamma inhibitors: Gal4-VP16 reporter; AID 2546; actives 3.5% (n = 310,000); Drosophila S2 Gal4-VP16 UAS-luciferase, luminescence, 20 h; Potency, µM (highest dose often 53.6 µM), usual class: inhibitors;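 note: Gal4-VP16 expression switched on by copper sulfate through the metallothionein promoter; nearly all actives have a fitted effect of over 50% in size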
# ELG1 DNA repair: inhibitors of ELG1-dependent DNA repair in HEK293T cells; HEK293T ELG1-luciferase reporter, luminescence, 16 h; DNA damage induced by 5-fluorouridine; Potency, µM (series often up to 46.1 µM), most hits filed as inhibitors; actives 2.3% (n = 330,000); AID 504467; note: nearly all actives have a fitted effect of over 55% in size
#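 Luminescence from the luciferase reporter, measured 30 min after ONE-Glo reagent at room temperature, was the read-out. Beforehand, 2,000 cells per well were exposed for 16 hr at 37 °C to 5-fluorouridine together with compound or vehicle.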
# FBPA coupling cs: counter-screen for Giardia aldolase inhibitors: coupling enzyme system | actives 0.67% (n = 290,000) | activity change, negative = inhibition, % at 58.2 µM, hits read low | coupling enzyme system counterscreen, AmpLite Red fluorescence; in the data active = activity change below about -30%
#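 Final compound at 57.5 uM, incubated 10 min at RT with coupling enzyme reagent (glyceraldehyde-3-phosphate), then 20 min with substrate and AmpLite Red detection. Fluorescence read at 525/598 nm; tests interference with the coupling assay, not aldolase inhibition.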
# Hits are given with their value; i = inactive; ? = inconclusive; nt = no result given; ! = a repeat was not active; [ ] = another dose, or the depositor's remark. The list is not random: actives were taken first. Their share in the collection is about 8%. Unless noted, calls come from the whole dose curve; as a rule, active = well fitted curve in the direction sought with a large enough effect; inconclusive = small, poorly fitted or top-dose-only effect, or another doubt; inactive = no such curve, though single readings can be large; an effect the other way counts as inactive or inconclusive.
SMILES,TSHR antag,RORg inh,Gal4-VP16 FLuc,ELG1 DNA repair,FBPA coupling cs
CCN(CC(=O)c1c(N)n(C)c(=O)n(C)c1=O)c1cccc2ccccc12,i,i[10 µM],?,?,-43
O=C(CCN1CCC(c2ccccc2)C1)c1ccccc1 (stereo unspecified),i,i,i,i,i
COc1cc(NC(=O)COC(=O)c2ccc(C)c(S(=O)(=O)N3CCCCC3)c2)c(C)cc1[N+](=O)[O-],i,i[10 µM],i,8.2µM,i
CCCOc1ccccc1/C=N/NC(=O)C1CC1,i,8.9µM,i,i,nt
Cc1ccc(-c2csc3ncnc(SCC(=O)NCc4ccc5c(c4)OCO5)c23)cc1,i,i,i,?,i
Cc1ccc(S(=O)(=O)CCC(=O)OCC(=O)c2cc(C)ccc2C)cc1,i,nt,nt,i,nt
CC(C)CCN1C(=O)C2(OCCCO2)c2cc(Cl)ccc21,i,nt,nt,i,i
CCN(CC)S(=O)(=O)c1ccc(C(=O)Nc2ccc(Cc3ccncc3)cc2)cc1,i,5.6µM,3.5µM,?,i
CCN1CCN(c2ccc(S(=O)(=O)N3CCCCC3)cc2NC(=O)c2sccc2C)CC1,i,nt,nt,i,nt
COc1cc(NC(=O)Cn2ncc(Cl)c(Cl)c2=O)c(C)cc1[N+](=O)[O-],i,2µM,7.08µM,?,i
Cc1nonc1NC(=O)CSc1nc2ccccc2o1,i,8.9µM,?,i,i
CN(CC(=O)Nc1ccc(F)cc1)C(=O)Cn1nnc(-c2ccccc2)n1,?,i,?,i,nt
Cc1ccc(C)c(S(=O)(=O)Nc2cc(SCC(=O)O)c(O)c3ccccc23)c1,i,i[10 µM],14.1µM,?,-53.2
COc1ccc(OC)c(-c2nnc3n2N=C(c2ccccc2OC)CS3)c1,nt,i,i,nt,i
CCc1ccc(OCC(=O)NC(=S)Nc2ccc(F)cc2)c(Br)c1,i,i,i,?,i
O=C(OCC(=O)N1CCc2ccccc21)c1ccc([N+](=O)[O-])o1,nt,nt,nt,i,nt
Cc1cc(=O)[nH]c2nnc(-c3ccc(Cl)cc3)n12,i,?,i,?,i
COCCn1c(=O)c(-c2ccc(F)cc2)nc2cnc(OC)nc21,nt,i,i,nt,i
CC/C=C/C(=O)N1CC2(CC(c3cccc(NC(=O)COc4ccc(Cl)cc4)c3)=NO2)C[C@H]1C(N)=O (stereo partly specified),i,i,?,16µM,i
CN(C)C=Nc1nonc1-c1ccccc1,i,i,i,i,i
CC(=O)c1cc(NC(=O)c2cccc(C(F)(F)F)c2)c(=O)oc1/C=C/N(C)C,i,i,i,i,i
Cc1ccccc1NC(=O)NCc1ccc2c(c1)OCO2,i,i,i,?,i
Cc1ccccc1C(=O)NC1CCN(C(=O)N(c2ccccc2)c2ccccc2)CC1,i,11.2µM,i,i,i
CC1(OC(=O)C2CCCC2)C(=O)C=C2C=C(c3ccsc3)N(C(CO)CO)C=C2C1=O (stereo unspecified),i,i,i,?,-31.0!
O=C(NCc1ccccc1)C(c1ccc(F)cc1)N(Cc1cccs1)C(=O)c1cnccn1 (stereo unspecified),i,i,i,13µM,i
SMILES,TSHR antag,RORg inh,Gal4-VP16 FLuc,ELG1 DNA repair,FBPA coupling cs
O=C(CSc1nnc(NC(=O)C2CC2)s1)NCc1ccccc1,i,i,i,i,i
Cc1ccc(CNC(=O)c2cc(-c3ccccc3C)nn2CC2CC(c3cccnc3)=NO2)cc1 (stereo unspecified),i,nt,nt,?,nt
S=C(NCc1ccc(Cl)cc1)NCc1ccco1,i,7.08µM,10µM,i,i
Cc1ccc(F)cc1CNC(=O)c1cc(COc2ccc3ncccc3c2)on1,i,?,11.2µM,?,i
O=C(CSC1=NCCS1)Nc1ccnc2ccccc12,i,i,4µM,?,i
CNC(=O)[C@]1(C)C[C@H]1[C@H](NC(=O)[C@]1(C)C[C@H]1[C@H](NC(=O)[C@]1(C)C[C@H]1[C@H](NC(=O)[C@]1(C)C[C@H]1[C@H](NC(=O)OCc1ccccc1)c1ccccc1)c1ccccc1)c1ccccc1)c1ccccc1,nt,i,i,nt,i
Oc1ccc(N=Nc2c(O)ccc3ccccc23)cc1,i,?,13µM,i,i
CC(C)c1ccc(Nc2nnc(SCC(=O)Nc3ncc(S(=O)(=O)c4ccc([N+](=O)[O-])cc4)s3)s2)cc1,i,10µM,i,?,i
O=[N+]([O-])c1ccc(/C=C/c2ccc3cccc([N+](=O)[O-])c3n2)cc1,i,?,i,i,i
Cc1nc(SC2CC(=O)N(c3ccccc3)C2=O)n[nH]1 (stereo unspecified),i,4.47µM,4.47µM,i,i
O=C(NCCn1cc(SCc2ccccc2)c2ccccc21)c1ccccc1F,i,?,i,13µM,i
CCCn1nc(C(=O)NC2CCCc3ccccc32)c2ccccc2c1=O (stereo unspecified),i,?,?,16.4µM,i
COc1ccc(N2CCC(CNC(=S)Nc3cccc(OC)c3)C2)cc1 (stereo unspecified),i,3.16µM,5.62µM,i,i
Cc1ccc(/C=N/NC(=O)CCn2nc(C)cc2C)c(C)c1,i,i,i,?,i
CCCCCC/C(C)=C1/SC(=S)NC1=O,-85,16µM,i,i,i
Cc1cccnc1NC(=S)Nc1ncccc1C,i,?,i,?,i
O=C(c1cc(C(F)(F)F)cc(C(F)(F)F)c1)N1CCC2(CCN(Cc3ccncc3)CC2)CC1,nt,i,i,nt,i
S=c1[nH]c2cc(-c3ccccc3)ccc2o1,i,10µM,12.6µM,?,i
COc1ccccc1/C=N/NC(=O)c1ccc(Br)cc1,i,13µM,i,?,i
CN(C)c1ccc(/C=C2\C(=N)N3C(=NC2=O)Sc2cc(S(C)(=O)=O)ccc23)cc1,i,i,i,i,i
C=CCn1c(-c2csc(-c3ccc(Cl)cc3)n2)n[nH]c1=S,i,?,1.8µM,i,i
O=C(CN1CCN(S(=O)(=O)c2ccccc2)CC1)N1CCCCC1,i,nt,nt,?,nt
Cc1cc(-c2ccc(C(C)C)c(S(=O)(=O)N3CCN(c4ccccn4)CC3)c2)on1,i,i,i,16µM,i
CCOC(=O)C(=CNc1cc(C)nn1C(C)(C)C)C(=O)OCC,i,i,i,?,i
CN(C(=O)CCc1nc2ccccc2c(=O)[nH]1)C1CCS(=O)(=O)C1 (stereo unspecified),i,nt,nt,i,nt
SMILES,TSHR antag,RORg inh,Gal4-VP16 FLuc,ELG1 DNA repair,FBPA coupling cs
O=C(CN1CC(c2ccccc2)CC1=O)N/N=C/c1cc(Br)ccc1O (stereo unspecified),i,4.5µM,3.2µM,i,i
CC(C)N(C(=O)Nc1ccc2nccnc2c1)C(C)C,i,i,i,i,-39
CC(C)(C)NC(=O)C(=O)NNC(=O)c1cccc(Br)c1,-79,?,?,?,i
CCC1OC(=O)C[C@@H](O)[C@H](C)[C@@H](OC2OC(C)CC(N(C)C)C2O)[C@@H](CC=O)C[C@@H](C)C(=O)/C=C/[C@]2(C)OC2C1C (stereo partly specified),nt,i,i,nt,nt
NS(=O)(=O)c1ccc(NC(=O)COC(=O)COc2ccc(Br)cc2)cc1,i,i,i,i,i
S=C(NC1CC2CCC1C2)N1CCN(c2cccc(Cl)c2)CC1 (stereo unspecified),i,22µM,i,?,i
O=C(O)c1cccc2c1C(=O)c1ccc(-c3ccc(F)cc3F)cc1S2(=O)=O,i,nt,nt,i,nt

# Compound activity: PubChem, National Center for Advancing Translational Sciences (NCATS)
